# In PubChem BioAssay (NCI):
# About 79,000 compounds went through this panel and 15% of them were active in at least one assay; those are over-represented in the sample as a whole. A number with no mark means an inactive call. Calls of active or inactive are those of the source. No stated cut-off is given here; in the data, active means growth inhibition above about 70%; inactive means the rest.
# What was measured:
# [1] = NCI Yeast Anticancer Drug Screen. Data for the rad50 strain (AID 155);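 further: 0% = growth of vehicle-only cultures of the same strain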; details: S. cerevisiae rad50 strain growth inhibition, hits give high values
# Method in brief: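 Yeast carrying a defined DNA repair defect were exposed to test compounds, and growth was compared with vehicle-treated controls to give percent inhibition.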
# [2] = NCI Yeast Anticancer Drug Screen. Data for the mec2-1 strain (AID 157); details: S. cerevisiae mec2-1 strain, hits give high values
# Method in brief: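 Using mec2-1 yeast: add compound, measure growth, express inhibition versus vehicle-treated cultures.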
# [3] = NCI Yeast Anticancer Drug Screen. Data for the sgs1 mgt1 strain (AID 161);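 further: 0% = growth of cultures given vehicle only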; details: S. cerevisiae sgs1 mgt1 strain, hits give high values
# Method in brief: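 Compounds are added to genetically altered yeast, and growth is compared with cultures given vehicle alone to give percent inhibition.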
# [4] = NCI Yeast Anticancer Drug Screen. Data for the cln2 rad14 strain (AID 165);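 further: 0% = growth equal to vehicle treated cultures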; details: S. cerevisiae cln2 rad14 strain, hits give high values
# Method in brief: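 Yeast strain cln2 rad14, bearing defects in cell cycle control and DNA repair, serves as the test system; values reflect growth inhibition compared with vehicle.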
# [5] = NCI Yeast Anticancer Drug Screen. Data for the bub3 strain (AID 167); details: S. cerevisiae bub3 mutant strain, hits give high values
# Method in brief: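 Compounds were applied to a genetically altered yeast strain carrying a cell-cycle control defect. Growth inhibition was scored against vehicle-treated controls.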
# [6] = NCI Yeast Anticancer Drug Screen. Data for the mlh1 rad18 strain (AID 175); details: S. cerevisiae mlh1 rad18 strain growth inhibition, hits give high values
# Method in brief: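 Steps: expose repair-defective yeast to compound; measure growth; express inhibition against vehicle-treated controls.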
# [7] = at 5.0 µM (retest, dose inferred, filed as 0.5)
# [8] = at 50.0 µM (retest, dose inferred, filed as 5.0)
Compound,"growth inhibition [1, 7]","growth inhibition [1, 8]",growth inhibition ([1]; at 50.0 µM),"growth inhibition [2, 7]","growth inhibition [2, 8]",growth inhibition ([2]; at 50.0 µM),"growth inhibition [3, 7]","growth inhibition [3, 8]",growth inhibition ([3]; at 50.0 µM),"growth inhibition [4, 7]","growth inhibition [4, 8]",growth inhibition ([4]; at 50.0 µM),"growth inhibition [5, 7]","growth inhibition [5, 8]",growth inhibition ([5]; at 50.0 µM),"growth inhibition [6, 7]","growth inhibition [6, 8]",growth inhibition ([6]; at 50.0 µM)
NNc1cc(C(F)(F)F)nc2ccccc12,-133%,-80%,35.5%,-48%,-46%,3.1%,-53%,-48%,-21.1%,-56%,-88%,34.1%,-65%,-75%,1.45%,-108%,-95%,64.8%
CC(C)Cn1cnc2c(SCc3ccc(Cl)cc3Cl)nc(N)nc21,0%,46%,36.7%,-1%,38%,29.9%,20%,45%,90.8% (active),-15%,44%,41.2%,4%,32%,38.7%,-3%,66%,66.8%
Clc1ccc(/C=N\Nc2c3ccccc3nc3ccccc23)cc1Cl,-5%,25%,71% (active),13%,21%,14.6%,1%,38%,58.4%,-3%,4%,11.9%,13%,44%,28.1%,1%,57%,61.8%
Cc1ccc(/C=C2\CCC/C(=C\c3ccc(O)c(CN4CCCCC4)c3)C2=O)cc1,16%,22%,6.8%,4%,15%,-15.2%,0%,25%,70.9% (active),7%,27%,42.1%,-34%,28%,66.5%,9%,18%,84% (active)
COc1cc(C(=O)CBr)c2ccc(Cl)cc2n1,73% (active),97% (active),84.8% (active),90% (active),98% (active),69.2%,94% (active),97% (active),94% (active),59%,97% (active),95.3% (active),87% (active),97% (active),70.3% (active),93% (active),97% (active),91.4% (active)
O=C(OC1C2CCC2C2CC21)c1cc([N+](=O)[O-])cc([N+](=O)[O-])c1 (configuration not stated),-9%,97% (active),10.9%,4%,99% (active),98.1% (active),32%,99% (active),13%,3%,98% (active),97.8% (active),6%,98% (active),62.2%,42%,99% (active),58.9%
COc1ccc(/C=C2\CCC(CN3CCOCC3)C2=O)cc1 (configuration not stated),65%,99% (active),93.5% (active),92% (active),100% (active),93.8% (active),55%,99% (active),93.2% (active),46%,99% (active),91.8% (active),96% (active),99% (active),92.7% (active),89% (active),97% (active),89.7% (active)
Cc1c(-c2ccccc2)sc(/N=C/c2cc(Br)cc(Br)c2O)c1C#N,-17%,63%,5.9%,10%,34%,25.3%,15%,84% (active),29%,11%,12%,10.8%,5%,75% (active),19.2%,10%,60%,62.9%
CC(CC=NCCN=CCC(C)CC(C)(C)C)CC(C)(C)C (configuration not stated),16%,-2%,97.9% (active),-3%,3%,68.3%,5%,45%,91.3% (active),0%,10%,30.1%,-6%,3%,96.3% (active),1%,20%,98.4% (active)
